Assay results reported in PubChem BioAssay (NCATS).
Inconclusive results are not listed. A number with no mark means an inactive call. Activity calls are given as the source filed them. Calls follow the shape of the dose curve; as a rule, active = well fitted inhibition curve with a large enough effect; inconclusive = small, poorly fitted or top-dose-only effect; inactive = flat fitted curve, though single readings scatter.

What follows are compounds tested against Phospholipid hydroperoxide glutathione peroxidase GPX4 (Homo sapiens) (UniProt P36969) (assay: Primary qHTS Assay for Inhibitors of Recombinant Selenoprotein Glutathione Peroxidase 4 (GPX4) (AID 1845192; also: nearly all actives have a fitted effect of over 65% in size)). Conditions: recombinant GPX4, GR-coupled NADPH fluorescence, 15 min; series mostly up to 27.8 µM; activity change, negative = inhibition: at the top concentration.
Procedure, shortened: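 NADPH consumption followed by fluorescence at 340/450 nm, t=0 and after 15 min at room temperature. Reaction started with cumene hydroperoxide (0.5 mM final) after 30 min compound–GPX4 preincubation; final 200 nM GPX4, 100 nM GR, 1 mM GSH, 0.5 mM NADPH.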
% is scaled to controls: 0 for no effect and ±100 for the full control effect.

Chain of Phospholipid hydroperoxide glutathione peroxidase GPX4 (Homo sapiens) (P36969 whole entry, looked up): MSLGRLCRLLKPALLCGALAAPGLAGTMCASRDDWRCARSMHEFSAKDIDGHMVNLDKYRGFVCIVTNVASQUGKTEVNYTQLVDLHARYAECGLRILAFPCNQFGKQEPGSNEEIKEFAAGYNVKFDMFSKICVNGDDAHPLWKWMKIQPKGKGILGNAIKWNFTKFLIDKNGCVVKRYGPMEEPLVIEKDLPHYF

SMILES	activity change, negative = inhibition	outcome
C=C1CC23CC1CCC2C12OC(=O)C(C)(C(O)C(O)C1O)C2C3C(=O)O (configuration not stated)	-1.51%	
COc1c(O[C@@H]2O[C@H](CO)[C@@H](O)[C@H](O)[C@H]2O)c(CCC(=O)O)cc2ccoc12	-5.2%	
COc1ccc(C(=O)CC(=O)O)c2c1C=CC(C)(C)O2	-4.45% [at 50 µM]	
C=C(C(=O)O)C1CC(O)C2(C)CCCC(C)(O)C2C1 (configuration not stated)	-3.19% [at 50 µM]	
COC(=O)[C@H](Cc1ccc([N+](=O)[O-])cc1)NC(=O)c1cccc2ccccc12	5.07% [at 50 µM]	
Cc1occc1C(=O)n1ccnc1	-3.73% [at 50 µM]	
O=C(O)CCc1c(C(=O)O)[nH]c2cc(Cl)cc(Cl)c12		inactive
COC(=O)C1=CO[C@@H](O[C@@H]2O[C@H](CO)[C@@H](O)[C@H](O)[C@H]2O)[C@@H]2[C@@H](C(=O)O)CC[C@H]12	-20.2%	
COC(=O)[C@@H](NC(=O)[C@H](CC(C)C)NC(=O)N(Cc1ccccc1)C[C@@H](O)[C@H](Cc1ccccc1)NC(=O)OC(C)(C)C)C(C)C	-18.7% [at 9.73 µM]	
C/C=C(\C)C(=O)OC[C@H]1O[C@@H](O[C@H]2[C@@H](O[C@H]3O[C@H](COC(=O)/C(C)=C/C)[C@@H](O)[C@H](O)[C@H]3O[C@@H]3O[C@H](CO)[C@@H](O)[C@H](OC(=O)/C(C)=C/C)[C@H]3O)O[C@H](COC(=O)/C(C)=C/C)[C@@H](O)[C@@H]2O)[C@H](O)[C@@H](O)[C@@H]1O		inactive [at 15.3 µM]
O=C(O)/C=C/c1ccc2occc2c1O[C@@H]1O[C@H](CO)[C@@H](O)[C@H](O)[C@H]1O	-6.86%	
COCC1OC(OC(C)(C)C2CCC3(C)C=C(C4CCC5C4(C)CC(O)C4OC(C(C)(C)O)CCC45C)CCC3O2)C(NC(C)=O)C(O)C1O (configuration not stated)	-9.64% [at 15.3 µM]	
